Records with an inconclusive call do not appear. Unmarked numbers belong to inactive results. The source made the active and inactive calls. Calls come from the whole dose curve; as a rule, active = well fitted inhibition curve with a large enough effect; inconclusive = small, poorly fitted or top-dose-only effect; inactive = flat fitted curve, though single readings scatter.
Assay: P-glycoprotein substrates identified in KB-8-5-11 adenocarcinoma cell line, qHTS therapeutic library screen (AID 1346987); note: nearly all actives have a fitted effect of over 65% in size
Conditions: KB-8-5-11 (P-gp overexpressing) viability, CellTiter-Glo, 72 h; series mostly up to 44.5 µM; activity change, negative = cytotoxicity: at the top concentration
In short: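 KB-8-5-11, a colchicine-selected P-gp-overexpressing KB-3-1 subline, was grown without colchicine for the assay. Cells were seeded at 500 cells/well, dosed in concentration-response and incubated 72 h at 37 degree C, 5% CO2. Viability was read by CellTiter-Glo luminescence.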
% is set by controls: 0 for no effect and ±100 for the full control effect; potency is the fitted concentration of half-maximal effect.

SMILES | outcome | activity change, negative = cytotoxicity | Potency
C=C1[C@H]2CC[C@]3(O)[C@@](CC[C@@H]4[C@](C)(C(=O)O)CCC[C@]43C)(C2)[C@H]1OC(=O)/C(C)=C\C | inactive [at 17.3 µM] |  | 
CNC(=O)O[C@H]1COc2ccc(N3CCN(C4COC4)CC3)cc2[C@@H]1NC(=O)c1ccc(F)cc1 | inactive |  | 
COC(=O)[C@]12C(=O)C(C)=C(O)[C@@]1(C)C(C)=CC1[C@@]34CC[C@@H](OC(C)=O)C(C)(C)C3[C@H](C[C@]12C)OC4=O (stereo partly specified) |  | 7.73% [at 17.3 µM] | 
COc1c(C)c(OCC=C(C)C)cc2c1C(=O)NC2=O |  | -5.18% | 
NC(=O)c1cccc(-c2cc(O)cc(OC(=O)NC3CCCCC3)c2)c1 | inactive [at 17.3 µM] |  | 
CC(=O)N1CCN(NC(=O)c2ccc(F)cc2)CC1 | inactive |  | 
CC1OC(OC2C(C)OC(OC3C(OC(=O)/C=C/c4ccc(O)cc4)C(CO)OC(OC4(COC(=O)/C=C/c5ccc(O)cc5)OC(CO)C(O)C4O)C3OC3OCC(O)(CO)C3O)C(O)C2O)C(O)C(O)C1O (stereo unspecified) |  | 9.5% [at 9.29 µM] | 
COC12CC3C(C(C)C1=CC(=O)O2)C(O)C(OC(C)=O)C1C(C)(C)C(OC(C)=O)CCC31C (stereo unspecified) | inactive [at 17.3 µM] |  | 
CC1=CCC2C(C)(CO)CCCC2(C)C1CC12OC1C(O)C(CO)=CC2O (stereo unspecified) | inactive |  | 
O=C(O)C[C@@H](NC(=O)c1cc(-c2ccc(-c3ccncc3)cc2)cs1)c1ccccc1 |  | 0.138% | 
COc1cc(C2Oc3c(O)cc(CCCO)cc3C2CO)ccc1O[C@H]1O[C@H](C)[C@@H](O)[C@H](O)[C@@H]1O (stereo partly specified) | inactive [at 17.3 µM] |  | 
C=C1CC/C=C(/CO)C(=O)C[C@@H]2[C@@H]1CC2(C)C | inactive |  | 
CC(=O)O[C@H]1[C@H](Oc2ccccc2COC(=O)C2(O)C=CCCC2=O)O[C@H](CO)[C@@H](O)[C@@H]1O (stereo partly specified) |  | -1.5% [at 17.3 µM] | 
CC(/C=C/C1(O)C(C)(C)CC(O)CC1(C)O)OC1OC(CO)C(O)C(O)C1O (stereo unspecified) | inactive [at 17.3 µM] |  | 
CCC(=O)N[C@@H]1Cc2ccccc2[C@H](c2ccccc2)C1 |  | -6.55% | 
CCCCCCCCCCCC[n+]1ccc2ccccc2c1 |  | -28.3% | 

SMILES | outcome | activity change, negative = cytotoxicity | Potency
CCN(c1cc(C#CCN2CCOCC2)cc(C(=O)NCc2c(C)cc(C)[nH]c2=O)c1C)C1CCC(N(C)CCOC)CC1 (stereo unspecified) | inactive |  | 
CC(=O)C1CCC2(C)C3=C(CCC12C)C1(C)CCC(=O)C(C)(C)C1CC3 (stereo unspecified) | inactive |  | 
C=CCc1ccc(O[C@@H]2O[C@H](CO[C@@H]3O[C@H](CO)[C@@H](O)[C@H](O)[C@H]3O)[C@@H](O)[C@H](O)[C@H]2O)c(O)c1 |  | 3.43% [at 17.3 µM] | 
C=C1CC[C@@H]2[C@](C)(CO)[C@H](O)CC[C@@]2(C)[C@@H]1C/C=C1/C(=O)OC[C@H]1O |  | -31% | 
C=Cc1cc(O)cc2nc(-c3ccc(O)c(F)c3)oc12 |  | 7.64% | 
CCCCCCCC(=O)O |  | -5.07% | 
CC(=O)c1c(O)cc2c(c1C)C(=O)CC(O)C2 (stereo unspecified) | inactive |  | 
CCCCC(=O)O[C@]1(C(=O)CO)[C@H](C)C[C@H]2[C@@H]3CCC4=CC(=O)C=C[C@]4(C)[C@@]3(F)[C@@H](O)C[C@@]21C |  | -1.95% | 
Cc1cc(Nc2ncc(Cl)c(Nc3ccccc3S(=O)(=O)C(C)C)n2)c(OC(C)C)cc1C1CCNCC1 |  |  | 6.51 µM (active)
CC(C)=CCC[C@](C)(O[C@@H]1O[C@H](CO[C@@H]2OC[C@@H](O)[C@H](O)[C@H]2O)[C@@H](O)[C@H](O)[C@H]1O)[C@H]1CC[C@]2(C)[C@@H]1[C@H](O)C[C@@H]1[C@@]3(C)CC[C@H](O[C@@H]4O[C@H](CO)[C@@H](O)[C@H](O)[C@H]4O[C@@H]4O[C@H](CO)[C@@H](O)[C@H](O)[C@H]4O)C(C)(C)[C@@H]3CC[C@]12C |  | 4.02% [at 17.3 µM] | 
O=C(O)Cc1nn(Cc2nc3cc(C(F)(F)F)ccc3s2)c(=O)c2nccnc12 | inactive |  | 
CC[C@@H](C(=O)O)[C@@H]1O[C@@H]([C@@H](C)[C@H](O)[C@H](C)C(=O)[C@H](CC)[C@H]2O[C@]3(C=C[C@@H](O)[C@]4(CC[C@@](C)([C@H]5CC[C@](O)(CC)[C@H](C)O5)O4)O3)[C@H](C)C[C@@H]2C)[C@@H](C)C[C@@H]1C |  |  | 2.31 µM (active)
OC[C@H]1O[C@@H](Oc2ccc3c(c2)OC[C@H]2c4cc5c(cc4O[C@@H]32)OCO5)[C@H](O)[C@@H](O)[C@@H]1O | inactive [at 17.3 µM] |  | 
C[C@]12CCC(=O)C=C1[C@@H](O)C[C@@H]1[C@@H]2[C@@H](O)C[C@@]2(C)[C@H]1CC[C@]2(O)C(=O)CO | inactive |  | 
C=CCc1ccc(O[C@@H]2O[C@H](CO)[C@@H](O)[C@H](O)[C@H]2O)c(OC)c1 | inactive |  | 
